TDP43 rescue: rescues yeast growth from TDP-43 toxicity | Potency, µM (top dose mostly 46.1 µM), without a hit: top-dose growth rescue (activation), hits mostly activators | hit rate 1.8% among 410,000 | TDP-43 expressing yeast growth rescue, BacTiter-Glo, 24 h | AID 652104; also: potency is read from the fitted curve at half-maximal effect; % of control where 0% means no effect; nearly all actives have a fitted effect of over 50% in size
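Yeast cells expressing TDP-43 under galactose induction are exposed to compounds for 24 hr at 30 deg C. BacTiter-Glo luminescence measures growth, so protective compounds score as activators.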
Abeta yeast res: A-beta toxicity reversal in yeast | hit rate 0.063% among 410,000 | AID 1347071 | Potency, µM (doses to about 46.1 µM), hits mostly activators | yeast expressing A-beta42, growth rescue, OD600, 48 h; response scale: 0% DMSO, 100% iron-clioquinol control; also: potency is read from the fitted curve at half-maximal effect; nearly all actives have a fitted effect of over 55% in size
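Growth rescue measured by 600 nm absorbance after 48 h yeast culture at 30 C with compound. Values normalized between DMSO and an equimolar ferric chloride plus clioquinol control.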
IDH1 R132H inh: human IDH1 R132H inhibition. hit rate 0.093% among 390,000. Potency, µM (titrated, usually from 76.6 µM), for inactives: top-dose activity change, negative = inhibition, hits mostly inhibitors. IDH1-R132H enzyme, NADPH consumption, diaphorase/resazurin fluorescence. AID 602179; also: potency is read from the fitted curve at half-maximal effect; % is scaled to controls: 0 for no effect and ±100 for the full control effect; nearly all actives have a fitted effect of over 65% in size
Target sequence (O75874 whole entry R132H, stated change not applied): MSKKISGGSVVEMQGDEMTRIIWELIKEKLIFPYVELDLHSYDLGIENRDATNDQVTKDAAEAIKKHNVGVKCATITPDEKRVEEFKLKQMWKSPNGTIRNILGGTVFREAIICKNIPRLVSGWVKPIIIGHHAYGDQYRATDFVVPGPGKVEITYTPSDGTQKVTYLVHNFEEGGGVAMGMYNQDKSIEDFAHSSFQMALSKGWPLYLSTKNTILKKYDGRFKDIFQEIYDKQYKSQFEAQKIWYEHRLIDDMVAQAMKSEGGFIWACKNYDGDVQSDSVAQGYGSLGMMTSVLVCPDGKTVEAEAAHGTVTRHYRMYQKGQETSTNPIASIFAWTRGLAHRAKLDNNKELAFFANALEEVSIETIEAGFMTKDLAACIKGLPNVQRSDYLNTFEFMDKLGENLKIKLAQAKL
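IDH1-R132H (0.5 ug/mL dispensed) in pH 7.5 Tris buffer was preincubated 30 min with compound, then given a substrate mix of 0.016 mM NADPH and 2 mM alpha-KG for 80 min at room temperature; remaining NADPH was read by diaphorase/resazurin fluorescence.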
FUS yeast rescue: rescues growth of FUS-expressing yeast | S. cerevisiae FUS-expressing, growth rescue, OD600, 24 h | Potency, µM (series often up to 76.6 µM), actives largely listed as activators | hit rate 0.24% among 390,000;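 also: potency is read from the fitted curve at half-maximal effect; plate controls were DMSO vehicle for no effect and reference control for full effect; nearly all actives have a fitted effect of over 55% in size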
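Read-out: OD at 600 nm after 24hr at 30C, reporting rescue of FUS-induced yeast toxicity. Cells at OD 0.005 in galactose (2%) minimal medium; compounds tested in a dilution series; CP55940 titration from 92uM final as control.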
aSyn rescue: alpha-synuclein toxicity inhibition in yeast; Yeast expressing alpha-synuclein, growth rescue, BacTiter-Glo, 24 h; Potency, µM (titrated, usually from 46.1 µM), inactives show top-dose growth rescue (activation), most hits filed as activators; hit rate 0.14% among 370,000; also: potency is read from the fitted curve at half-maximal effect; % of control where 0% means no effect; nearly all actives have a fitted effect of over 65% in size
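Galactose-induced alpha-syn yeast (OD600=0.02, raffinose-pregrown) + pinned cpd, 24 hr, 30 deg C; growth by BacTiter-Glo luminescence. Growth restoration scores as activation.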
LDHA block: LDHA (human) enzyme inhibition; P00338; purified LDHA, NADH/diaphorase-resazurin fluorescence; active compounds read low; activity change, % (values are at about 110 or 230 µM); hit rate 0.15% among 480,000; AID 1347041; in the data active = activity change below about -30%; inconclusive = mostly about -25% to -30%;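 also: plate controls were DMSO wells for no effect and wells without enzyme for full effect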
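Resorufin fluorescence (ex540/em590), read at 0 and 20 min after diaphorase/resazurin addition, reports the NADH left after a 5 min room-temperature reaction of 2 nM human LDH5 with 0.06 mM NADH and 0.2 mM pyruvate.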
The depositor's hits bear a star; i = inactive; ? = inconclusive; . = no result given; ! = a repeat was not active; [ ] = dose if it differs, or a comment. This is a sample that favours compounds with a hit; in the whole collection about 2% have one here. Unless noted, calls follow the shape of the dose curve; as a rule, active = well fitted curve in the direction sought with a large enough effect; inconclusive = small, poorly fitted or top-dose-only effect, or another doubt; inactive = no such curve, though single readings can be large; an effect the other way counts as inactive or inconclusive.

SMILES | TDP43 rescue | Abeta yeast res | IDH1 R132H inh | FUS yeast rescue | aSyn rescue | LDHA block
CCCNC(=O)NC(=O)COC(=O)c1cc(-c2ccco2)nc2ccccc12 | . | . | . | . | . | -2.0
Clc1cccnc1SCc1cc(Cl)c2c(c1)OCCO2 | . | . | . | . | . | 4.0
COc1ccccc1CC(=O)O/N=C(\N)c1ccccn1 | ? | i | 0.8% | i | 9.5% | -3.9
OC(CC#CCN1CCN(CC#CCC(O)(c2ccccc2)c2ccccc2)CC1)(c1ccccc1)c1ccccc1 | . | . | . | . | . | 3.3
Cc1ccc(SCCNC(=O)c2ccc(C)c(S(=O)(=O)Nc3cccc(C)c3)c2)cc1 | -8.5% | i | 2.2% | 31.6µM* | 20.1% | 1.7
CC(=O)c1cccc(NC(=O)N(c2ccccc2)c2ccccc2)c1 | 15.8µM* | i | 5.7% | i | 11.7% | -2.0
CCOc1ccc(C2C=C(c3ccc(C)cc3)Nc3nnnn32)cc1 (configuration not stated) | 22.4µM* | i | -1.0% | ? | -32.4% | 0.9
CCC1=NN(C(=O)c2ccc(Cl)cc2)C(O)(c2ccc(C)cc2)C1 (configuration not stated) | -1.1% | i | -6.8% | i | 1.6% | -0.9
C=CCc1ccccc1OCC(=O)N/N=C/c1ccc(OC(C)=O)cc1OC(C)=O | -7.8% | i | ? | i | 12.6µM* | 4.6
Cc1cc(C)nc(NC(=NCCc2c[nH]c3ccccc23)NC(=O)Nc2ccc(Cl)cc2)n1 | 22.4µM* | i | -0.3% | . | -33.7% | -8.3
c1ccc2nc3c(nc2c1)[nH]c1ccccc13 | 7.08µM* | i | -5.1% | i | 6.9% | -3.0
Cc1ccc(N2C(=O)c3cccc([N+](=O)[O-])c3C2=O)cc1C | 12.6µM* | i | 3.1% | i | 10.9% | -13.0
CCc1ccc(CNC(=O)c2c(C)oc3ncn(CC(C)C)c(=O)c23)cc1 | 25.1µM* | i | -5.6% | i | . | -3.0
CSc1ccccc1NC(=S)NCc1ccc(Cl)cc1 | ? | 15.8µM* | 8.2% | i | -0.6% | -0.7
O=C(NCc1ccccc1OC(F)(F)F)c1ccccc1C(F)(F)F | . | . | . | . | . | -7.8
CC(=O)Nc1c(-c2cc(=O)oc3c(C)c(C)ccc23)oc2ccccc12 | . | . | . | . | . | 7.1
Nc1c(Cl)ncnc1N/N=C/c1ccc2ccccc2n1 | ? | i | -4.1% | i | 6.31µM* | -4.1
Cc1ccccc1Oc1ncnc2sccc12 | 11.2µM* | i | 5.6% | i | -15.5% | -6.3
CC(C)CCN1C(=O)c2ccc(C(=O)OCC(=O)N(CC(C)C)C3CCS(=O)(=O)C3)cc2C1=O (configuration not stated) | -12.2% | i | -12.8% | 31.6µM* | -4.4% | -6.8
CC(Oc1cccc(Br)c1)C(=O)NNC(=O)c1ccc2c(c1)NC(=O)CCS2 (configuration not stated) | . | . | . | . | . | 9.7
Cc1ccccc1Oc1ccc2c(c1)[C@@H]1C[C@H](N(C)C(=O)c3cccnc3)[C@H]([C@H](C)O)C(=O)N1CC2 | 0.8% | i | -0.1% | i | -1.5% | -32.4*
O=C(CCc1ccccc1)NC(=S)Nc1ccccc1[N+](=O)[O-] | 12.6µM* | ? | -9.4% | i | 7.2% | 1.3
CC(=O)NCCc1ccc(-c2csc(-c3ccc(C)cc3)n2)s1 | . | . | . | . | . | -1.4
CCSc1nnc(-c2ccc(OC)cc2)o1 | ? | i | 0.0% | i | 2.3% | -1.4
COc1cc(NC(=O)c2cc(-c3ccccc3Cl)on2)cc(OC)c1OC | 15.8µM* | i | -0.8% | i | -26.2% | -2.1
SMILES | TDP43 rescue | Abeta yeast res | IDH1 R132H inh | FUS yeast rescue | aSyn rescue | LDHA block
O=C(COc1ccccc1Cl)Nc1ccc(N2CCCC2)cc1 | 23.3% | i | 17.9% | i | 3.8% | -3.3
CC(C)Cn1nc(C(=O)Nc2nc3c(s2)CN(Cc2ccccc2)CC3)c2ccccc2c1=O | . | . | . | . | . | -6.1
CC1(C)Cc2cccc(C(=O)Nc3ccc(F)cc3F)c2O1 | 20µM* | i | 17.3% | i | -11.9% | 1.7
COCCNC(C(=O)Nc1ccc([N+](=O)[O-])cc1Br)c1ccccc1 (configuration not stated) | 18.3% | i | 0.9% | i | 4.7% | 3.1
COc1ccccc1CNC(=O)c1ccc2nc(N3CCOCC3)sc2c1 | 22.4µM* | i | -1.6% | i | 0.4% | -2.0
COc1ccc(OCC(O)CN2CCN(c3ccccc3)CC2)cc1 (configuration not stated) | -17.4% | i | -12.4% | i | -5.2% | -1.2
COc1cccc(CNc2ccc([N+](=O)[O-])cc2Cl)c1O | 14.1µM* | i | 11.1% | i | -16.6% | 0.6
CCc1cc2c(CN3CCN(c4ccc(F)cc4)CC3)cc(=O)oc2cc1O | . | . | . | . | . | 9.9
S=C(N/N=C/c1c(Cl)cccc1Cl)Nc1ccccc1 | . | . | . | . | . | -6.3
CCOC(=O)C1CCCN(S(=O)(=O)c2cc(-c3cc(C)no3)ccc2C)C1 (configuration not stated) | 35.5µM* | i | 5.8% | ? | . | 0.0
CCOC(=O)C1CCN(S(=O)(=O)c2cc(-c3onc(C)c3C)ccc2OC)CC1 | 25.1µM* | i | 9.7% | ? | . | -1.0
COc1cccc(C2CC(=O)Nc3nc(N)sc32)c1OC(C)C (configuration not stated) | . | . | . | . | . | 142.0
COC(=O)CS(=O)(=O)c1nc2ccccc2nc1N1CCCCC1 | 20µM* | i | 0.3% | i | . | -0.5
CCOc1ccc(C2C(C(=O)Nc3ccccc3)=C(C)Nc3nc(-c4ccccc4Cl)nn32)cc1OC (configuration not stated) | 0.0% | i | -13.4% | 31.6µM* | . | 1.3
CCc1c(C)sc(NC(=O)C(F)(F)F)c1C#N | . | . | . | . | . | 1.9
CC1CCN(C(=O)CSc2n[nH]c(-c3cc(Br)ccc3O)n2)CC1 | . | . | . | . | . | -14.2
Nc1cc(N2CCCCC2)c(Cl)cc1[N+](=O)[O-] | 12.6µM* | i | 3.2% | i | 0.6% | 2.8
O=C(O)c1ccc(-n2nc(C(F)(F)F)c3c2CCCC3)cc1 | 15.8µM* | i | -11.1% | i | 9.6% | -9.8
CC(C)(C)N1C(=O)[C@H]2[C@@H](c3ccc(Br)cc3)N3C(=O)N(c4cccc(Br)c4)C(=O)[C@@]3(Cc3ccccc3)[C@H]2C1=O | 6.8% | i | 29.8% | 5.01µM* | 1.2% | -10.4
CCOc1ccc2c(c1)C(NC(C)=O)C(=O)N2CCOc1ccccc1 (configuration not stated) | . | . | . | . | . | 15.2
COc1ccc(-c2csc(NC(=O)C3=COCCO3)n2)cc1OC | 8.1% | i | 5.2% | i | -1.7% | -0.5
Cc1nc(SCc2csc(Cc3ccc(Cl)cc3)n2)sc1CC(N)=O | . | . | . | . | . | 2.4
Cc1cc(C)c(S(=O)(=O)ON2C(=O)c3ccccc3C2=O)cc1C | ? | i | 8.3% | . | -69.6% | -7.9
